Source: PubChem BioAssay AID504467 (National Center for Advancing Translational Sciences (NCATS), 2011)
The whole screen tested about 330,000 compounds, of which about 7,700 (2.3%) were called active. A call without a number means that no potency is given here. Not shown: some 26% with an inconclusive outcome. Calls come from the whole dose curve; as a rule, active = well fitted inhibition curve with a large enough effect; inconclusive = small, poorly fitted or top-dose-only effect, or effect the other way; inactive = flat fitted curve, though single readings scatter. Only a selection was taken, and actives are over-represented in it overall.

Experiment: qHTS screen for small molecules that inhibit ELG1-dependent DNA repair in human embryonic kidney (HEK293T) cells expressing luciferase-tagged ELG1; note: nearly all actives have a fitted effect of over 55% in size
Settings: HEK293T ELG1-luciferase reporter, luminescence, 16 h, DNA damage induced by 5-fluorouridine; series mostly up to 46.1 µM
Text: NIH Molecular Libraries Probe Production Network [MLPCN] NIH Chemical Genomics Center [NCGC] MLPCN Grant: 1 R03 MH092164-01 Assay Provider: Kyungjae Myung, NHGRI, NIH Keywords: MLPCN, qHTS, NCGC, genotoxicity, cancer Assay Overview: Cancer cells divide rapidly compared to normal cells in the body. During cell division, cancer cells need to duplicate their genome by DNA replication. The failure of genome duplication leads to cancer cells' death. Therefore, inhibitors of DNA replication could specifically kill cancer cells. Based on this concept, many chemotherapeutic agents were developed and have been used to treat cancer patients. However, there are a limited number of agents available in the clinical setting, and some of those that do exist have low efficacy and severe side effects. Therefore, if we can find the compounds that effectively block DNA replication either by directly damaging DNA or by inhibiting other cellular mechanisms, the options for cancer treatment will be broadened. With this in mind, we developed a quantitative high-throughput ELG1-luciferase reporter gene assay. Small molecules that specifically block ELG1 function in response to DNA damage can be identified by monitoring the suppression of luciferase activity. Since ELG1 defines a pathway for repairing DNA damage, agents blocking ELG1 function can be used to sensitize cancer cells to chemotherapeutic agents whose mechanism of action involves the induction of DNA damage.
Assay Protocol Summary: For genotoxicity screening, 2,000 cells in 4 uL/well were dispensed into white, solid-bottom 1536-well plates using a solenoid-based dispenser. Following transfer of 1 uL 5-Fluorouridine and 23 nL compound or DMSO vehicle by a pin tool, the plates were incubated 16 hr at 37 °C and 5% CO2. 5 ul ONE-Glo (Promega) was then added to each plate and following a 30 min incubation at room temperature, luciferase activity was quantified on a ViewLux CCD-based plate reader.
Potency is the fitted concentration of half-maximal effect.

Compound	Potency
CCC(=O)c1ccc(OCC(=O)N2CCN(CC(=O)Nc3ccc(C)cc3)CC2)cc1	inactive
COc1cccc(OC)c1C(=O)NC(=S)N1C[C@H]2C[C@H](C1)c1cccc(=O)n1C2	inactive
COc1cc(-n2c(=S)[nH]c3ccc(C)cc3c2=O)c(Cl)cc1Cl	16.4 µM (active)
COc1ccccc1NC(=O)N1C[C@@H]2C[C@@H](C1)c1cccc(=O)n1C2	inactive
CC[C@H]1CN2CCc3cc(OC)c(OC)cc3[C@@H]2C[C@@H]1C[C@H]1NCCc2cc(OC)c(OC)cc21	0.259 µM (active)
O=C(Cc1ccc(Cl)cc1)NCCN1CCN(C(=O)Cc2ccc(Cl)cc2)CC1	inactive
COc1ccc2[nH]c3c(c2c1)CCN[C@H]3C	inactive
COc1cc(Cn2c(N)c(C(=O)NCc3ccco3)c3nc4ccccc4nc32)cc(OC)c1OC	3.26 µM (active)
C[C@]12CCC3C(CC[C@H]4C[C@@H](O)CC[C@]34C)C1CC[C@@H]2O (stereo not given in full)	inactive
CN(c1ccccc1)c1ccc([N+](=O)[O-])c2nonc12	inactive
COC(=O)[C@@H]1C(OC(=O)c2ccccc2)CC2CCC1N2C (stereo not given in full)	inactive
COc1ccc(N2C(=O)/C(=C/c3ccco3)C(=O)NC2=S)cc1	inactive
O=c1[nH]c(O)c(C=Nc2cc(F)cc(F)c2)c(=O)[nH]1	inactive
COC(=O)C1=C(c2ccc(Cl)c(C(F)(F)F)c2)C[C@@H]2CC[C@H]1N2C(=O)NC1CC1	inactive
CCN(CC)C(=O)Oc1ccc(NC(=O)N2CCOCC2)cc1	inactive
COC(=O)C1=C(c2cccc(OCc3ccccc3)c2)C[C@@H]2CC[C@H]1N2C(=O)NCc1ccc(Br)cc1	inactive
CCCCCn1c(=O)c(C(=O)NCc2ccccc2)c(O)c2ccccc21	inactive
COC(=O)C1=C(c2ccc(F)cc2OCc2ccccc2)C[C@@H]2CC[C@H]1N2C(=O)NCc1ccc(C(C)(C)C)cc1	inactive
Cc1cccc(NC(=O)N2CC3CC(C2)c2cccc(=O)n2C3)c1 (stereo not given)	inactive
Cc1ncc(CC(=O)n2cc(C(=O)c3cc(Cl)ccc3O)cn2)s1	20.6 µM (active)
O=C(c1cc2nc(-c3ccccc3)cc(-c3ccccc3)n2n1)N1CCC2(CC1)OCCO2	20.6 µM (active)
CC(=O)Nc1ccc(C(=O)C(Cc2ccccc2)N(C)C)cc1 (stereo not given)	inactive
CN(C)CCN(CC1CCCN(Cc2ccccc2F)C1)C(=O)Cc1ccc(F)c(F)c1 (stereo not given)	inactive
CCN1C(=O)C(=Cc2c(C)n(CC(=O)NCC3CCCO3)c3ccccc23)C(=O)N(CC)C1=S (stereo not given)	inactive
COC1=CC=C2[C@H]3Cc4ccc(OC)c5c4[C@@]2(CCN3C)C1O5 (stereo not given in full)	inactive

Compound	Potency
CCCCCCCCCCCCn1ccc(=N)cc1	5.8 µM (active)
CCC(C)n1c(O)c(/C=N/Nc2nc3c(c(=O)n(C)c(=O)n3C)n2C)c(=O)[nH]c1=S (stereo not given)	23.1 µM (active)
CCOc1cccc(=NC2CCCCC2)c2c(C)[nH]c(C)c12	10.3 µM (active)
CC(Cc1ccccc1)NCCC(c1ccccc1)c1ccccc1 (stereo not given)	inactive
Cc1nc2ccccc2c(=O)n1-c1ccc(Cl)cc1Cl	inactive
COC(=O)C1=C(c2cccc(OCc3ccccc3)c2)C[C@@H]2CC[C@H]1N2C(=O)NNCc1ccccc1	inactive
O=C(c1ccccc1[N+](=O)[O-])N1CCC2(CC1)OCCO2	inactive
CCc1ccc(OCC(=O)N2CCN(CC(=O)Nc3ccccc3Cl)CC2)cc1	inactive
CCCCn1c(=O)c(C(=O)Nc2ccccc2Cl)c(O)c2ccccc21	inactive
COc1ccc(CNCCc2c[nH]c3ccccc23)cc1OC	inactive
O=C(c1cc(-c2ccncc2)nc2ccccc12)N1CCC2(CC1)OCCO2	inactive
Cc1ncoc1C(=O)NCCC(c1ccccc1)c1ccccc1	20.6 µM (active)
C[C@]12CC[C@H](O)CC1=C([N+](=O)[O-])CC1C2CC[C@@]2(C)C1CC[C@@H]2O (stereo not given in full)	inactive
Cc1ccccc1NC(=O)COC(=O)c1cc(C)n(C2CC2)c1C	inactive
COC(=O)C1=C(c2ccc(Cl)c(C(F)(F)F)c2)C[C@@H]2CC[C@H]1N2C(=O)NC(C)C	inactive
COc1ccc(CNCCc2ccc3c(c2)OCO3)c(OC)c1OC	inactive
O=C(NC(=S)N1C[C@H]2C[C@H](C1)c1cccc(=O)n1C2)c1ccc(F)cc1	inactive
O=C(O)c1ccccc1NC(=O)C1C2CCC(O2)C1C(=O)O (stereo not given)	inactive
CC1CCC(N(C)C2CCN(C)CC2)CC1 (stereo not given)	inactive
O=C(/C=C/c1cccs1)c1cc(Cl)ccc1OC(=O)N1CCOCC1	18.4 µM (active)
Cc1c(Oc2cc(NN3CCCCC3)c([N+](=O)[O-])cc2[N+](=O)[O-])cccc1[N+](=O)[O-]	inactive
c1cc2c(cc1C1OCC3C(c4ccc5c(c4)OCO5)OCC13)OCO2 (stereo not given)	inactive
c1ccc(CC2CCCCN2)cc1 (stereo not given)	inactive
Oc1cc2c(cc1CN1CCN(c3ccccc3)CC1)OCO2	inactive
CCOC(=O)C(O)(c1ccc(NC(=O)c2ccco2)c(OC)c1)C(F)(F)F (stereo not given)	inactive
